Each structure is given as a SMILES string. About 83,000 compounds went through this panel and 20% of them were active in at least one assay; those are over-represented in the sample as a whole.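 Method: cells in 96-well plates; compound added at one concentration; 48 h incubation; percent growth measured; values under 10 scored active.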 Values without a mark were called inactive. The source made the active and inactive calls.

The first assay has as its system TK-10 renal. Kind of assay: NCI-60 one-dose screen, 48 h (100 = growth as untreated, 0 = no growth, -100 = all killed). Particulars: 10 µM unless noted.
For `N=C1N=C(SCc2nc3ccccc3[nH]2)NC(=O)/C1=C/c1ccc(Cl)cc1`, the growth was 143%.
Same read-out and setting: the figure for `COc1ccc(-c2c(Nn3cnnn3)no[n+]2[O-])cc1` is 62.5%; for `CN(C)c1nc(NCCNS(=O)(=O)c2ccc(C(=O)/C=C/c3ccc(F)cc3)cc2)nc(Nc2ccc(F)cc2)n1` it is -41.4% (active); for `N/C(=N\c1nc2ccccc2s1)NC(=O)Nc1ccc(Cl)cc1Cl` it is -84.9% (active).

For the next assay, the system named is ACHN renal. Described as above. Particulars: 10 µM unless noted.
Consider `CCCCSc1nc(Nc2ccc(S(N)(=O)=O)cc2)c(C#N)c(-c2ccc(Cl)cc2)n1`, for which the growth is -66.9% (active).
The same measure, in the same setting: the value for `COc1cc(-c2cc(-c3cccc(OCC(=O)O)c3)[nH]c(=O)c2C#N)cc(OC)c1OC` was 97%; that for `NS(=O)(=O)c1ccc(-n2cc(-c3cccc(NC(=O)c4cc(N5CCOCC5)cc(C(F)(F)F)c4)c3)nn2)cc1` was 80.4%.
Consider `COc1cc(-c2ccc(/C=N/NC(=O)c3[nH]c4ccc(Br)cc4c3-c3ccccc3)o2)cc(OC)c1OC`, for which the growth is 76%.
With `COc1ccc(C2=NN(c3ccccc3)C(c3ccc(OCc4ccccc4)c(OC)c3)C2)cc1OC` (configuration not stated), the growth is 99.4%.
On the same count and under the same terms, the figure for `CC(C)(C)OC(=O)/C=C/c1cccc2c1C(=O)NC(C)(c1cc3cc(Cl)ccc3oc1=O)N2` (configuration not stated) is 19.6%; for `O=C(Nc1ccccc1)N1CCN(c2cc(-c3cn(-c4ccccc4)nc3-c3cccc(O)c3)ccn2)CC1` it is 81.7%.
Turning to `COc1ccc(NC(=O)Cn2c3c(sc2=O)[C@H]2[C@@H](O)[C@@H](O)[C@H](O)[C@@H]2CS3)cc1`, the growth is 96.6%.
For the compound `N#Cc1c(-c2ccccc2Cl)cc(-c2c[nH]c3ccccc23)[nH]c1=O`, the growth was 63.9%.
The same measure, in the same setting: the figure for `COc1ccc(C(=O)/C=C/c2cccc(Cl)c2Cl)cc1S(N)(=O)=O` is -82.4% (active); for `CNC(=O)c1cccc(NC(=O)c2ccc3c(c2)nnn3/C(C#N)=C/c2ccccn2)c1` it is -24.2% (active); for `COc1c(F)ccc(C(=O)Nc2ccc3nc(NC(=O)C4CCCN(S(=O)(=O)c5ccc(C#N)cc5)C4)sc3c2)c1F` (configuration not stated) it is 97.4%.
On the same count and under the same terms, the figure for `O=C(Cn1c2c(sc1=O)[C@H]1[C@@H](O)[C@@H](O)[C@H](O)[C@@H]1CS2)N1CCOCC1` is 102%; for `Nc1nc(-c2ccccc2)c(N=Nc2ccc([N+](=O)[O-])cc2Cl)s1` it is 79.1%; for `C=Cn1cc(C(=O)O)c(=O)c2cc(F)c(N3CCN(c4nccc(-c5nccs5)n4)CC3)cc21` it is -43% (active).
With `C/C(=N\N=C1/C(=O)Nc2ccc(Cl)cc21)c1ccc2c(c1)Nc1ccccc1S2`, the growth is -3.77% (active).
On to `CC1=C(C(=O)c2ccccc2)C(c2cccc3ccccc23)n2c(nc3ccccc32)N1` (configuration not stated), for which the growth was 88.5%.
On the same count and under the same terms, the figure for `C#C[C@]1(O)CC[C@H]2[C@@H]3CC=C4c5sc(-c6ccc(O)c(O)c6)nc5CC[C@]4(C)[C@H]3CC[C@@]21C` is -88.9% (active).
In the case of `NS(=O)(=O)c1ccc(-n2cc(-c3cccc(NC(=O)c4cc(Cl)cc(Cl)c4)c3)nn2)cc1`, the growth is 95.8%.
For `COc1ccc(-c2nnc3ccc(N/N=C/c4ccc(C)cc4)nn23)cc1`, the growth is 59%.
Same read-out and setting: the figure for `O=C(Nc1ccc(C(F)(F)F)cc1)Nc1ccc2oc(=O)ccc2c1` is 6.95% (active); for `O=c1[nH]c(=O)c2c(-c3cc4ccccc4oc3=O)ccnc2[nH]1` it is 53.2%.
As to `CC1(C)CC[C@]2(C(=O)O)CC[C@]3(C)C(=CCC4[C@@]5(C)C[C@@H](O)[C@@H]6OC(c7ccccc7Br)OC[C@@]6(C)C5CC[C@]43C)C2C1` (some centres not stated), the growth was 9.85% (active).
On the same count and under the same terms, the value for `COc1cc(-c2nc3ccc(C)cc3[nH]2)ccc1OCc1nnc(-c2ccc(Br)cc2)o1` was 55.9%.
In the case of `Clc1cccc(N/N=C/c2c[nH]c3ccc(Br)cc23)n1`, the growth was 10.6%.
`Cn1cc(-c2cc3nc(-c4cn(C)c5ncccc45)cc(N)n3n2)c2cc(Cl)ccc21`: the growth is -94.4% (active).
Still for that read-out and setting: the figure for `Cn1cc(-c2nnc(N)nc2-c2c[nH]c3ccccc23)c2cccnc21` is 56.9%.
On the same count and under the same terms, the value for `Cc1ccc([C@H]2C(C(=O)c3ccc(Cl)cc3)C3(N[C@@H]2c2ccccc2)C(=O)Nc2ccccc23)cc1` (some centres not stated) was 22.5%; that for `O=C(Cn1nc(-c2ccccc2)ccc1=O)N/N=C/c1ccc(N2CCOCC2)cc1` was 95.7%.
Still for that read-out and setting: the figure for `COc1cc2c(c(OC)c1OC)C(=O)CC(c1cccc(NC(=O)c3cccc([N+](=O)[O-])c3)c1)O2` (configuration not stated) is 30.1%; for `COc1ccc2[nH]cc(-c3nnc(N)nc3-c3c[nH]c4ncc(Br)cc34)c2c1` it is 59%.
Regarding `CC(C)c1ccc2c(N)c(C(=O)Nc3ccc(C(F)(F)F)cn3)sc2n1`, the growth was 49%.
On to `C=C1CC[C@@H]2[C@]3(C)COC(c4ccco4)O[C@@H]3CC[C@@]2(C)[C@@H]1C/C=C1/C(=O)OCC1OC(C)=O` (some centres not stated), for which the growth is 33.9%.
Same read-out and setting: the value for `CCN(CC)c1ccc(/C=N/Nc2nc(-c3ccc(Br)cc3)cs2)c(O)c1` was 76.1%; that for `N=C1N=C(SCc2nc3ccccc3[nH]2)NC(=O)/C1=C/c1ccc(Cl)cc1` was 99.6%; that for `COc1ccc(-c2c(Nn3cnnn3)no[n+]2[O-])cc1` was 34.1%.
With `CN(C)c1nc(NCCNS(=O)(=O)c2ccc(C(=O)/C=C/c3ccc(F)cc3)cc2)nc(Nc2ccc(F)cc2)n1`, the growth was -81.2% (active).
Same read-out and setting: the value for `N/C(=N\c1nc2ccccc2s1)NC(=O)Nc1ccc(Cl)cc1Cl` was -87.4% (active).

(Values after PubChem BioAssay (NCI).)
